Source: PubChem BioAssay (NCI)
The panel holds about 79,000 compounds, 15% with a hit somewhere; the sample as a whole holds those more often. Active and inactive are the calls of the source. Rule as the data show it: active = growth inhibition above about 70%; inactive = the rest.

Key:
[1] = NCI Yeast Anticancer Drug Screen. Data for the rad52 strain (AID 147);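 also: 0% = growth of vehicle-treated control cultures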; conditions: S. cerevisiae rad52 mutant growth inhibition, active compounds read high
Method in brief: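 Compounds are applied to a genetically defined yeast strain lacking normal DNA damage repair, and inhibition of growth is expressed relative to cultures given vehicle only.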

[2] = NCI Yeast Anticancer Drug Screen. Data for the wt1 strain (AID 149);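 also: 0% = growth of vehicle-treated wt1 cultures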; conditions: S. cerevisiae wt1 strain (SPY 50644) growth inhibition, active compounds read high
Method in brief: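 Compounds are added to wt1 yeast cultures. Growth is then measured. Inhibition is expressed relative to vehicle-treated controls.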

[3] = NCI Yeast Anticancer Drug Screen. Data for the rad50EPP+ strain (AID 151);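 also: 0% = growth of vehicle-treated control cultures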; conditions: S. cerevisiae rad50 mutant strain, active compounds read high
Method in brief: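 Compounds were applied to the rad50EPP+ yeast strain, which bears a defined DNA repair alteration, and growth inhibition was determined relative to vehicle-treated cultures.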

[4] = NCI Yeast Anticancer Drug Screen. Data for the mgt1 strain (AID 153); conditions: S. cerevisiae mgt1 mutant growth inhibition, active compounds read high
Method in brief: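 Strain: mgt1 yeast, one of a set carrying defined DNA damage repair or cell cycle control alterations. Compound-treated growth compared with vehicle.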

[5] = NCI Yeast Anticancer Drug Screen. Data for the rad50 strain (AID 155);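 also: 0% = growth of vehicle-only cultures of the same strain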; conditions: S. cerevisiae rad50 strain growth inhibition, active compounds read high
Method in brief: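 Inhibition values express reduced yeast growth in compound-treated cultures relative to vehicle-treated controls.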

[6] = NCI Yeast Anticancer Drug Screen. Data for the mec2-1 strain (AID 157); conditions: S. cerevisiae mec2-1 strain, active compounds read high
Method in brief: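 Strain: mec2-1 (DNA repair/cell cycle alteration). Compound exposure, then growth measured; inhibition expressed relative to vehicle.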

[7] = NCI Yeast Anticancer Drug Screen. Data for the rad14 strain (AID 159);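 also: 0% = growth of vehicle-treated control cultures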; conditions: S. cerevisiae rad14 strain growth inhibition, active compounds read high
Method in brief: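 A mutant yeast strain defective in DNA damage repair is treated with compound; inhibition of its growth is scored against untreated, vehicle-exposed cultures.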

[8] = NCI Yeast Anticancer Drug Screen. Data for the sgs1 mgt1 strain (AID 161);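 also: 0% = growth of cultures given vehicle only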; conditions: S. cerevisiae sgs1 mgt1 strain, active compounds read high
Method in brief: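 Genetically altered yeast, compound exposure, growth inhibition relative to vehicle.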

[9] = NCI Yeast Anticancer Drug Screen. Data for the CLN2oe strain (AID 163);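 also: 0% = growth of vehicle-only control cultures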; conditions: S. cerevisiae CLN2oe strain, active compounds read high
Method in brief: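 Growth of a genetically modified yeast strain is measured after compound exposure and compared with cultures given vehicle alone.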

[10] = NCI Yeast Anticancer Drug Screen. Data for the cln2 rad14 strain (AID 165);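 also: 0% = growth equal to vehicle treated cultures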; conditions: S. cerevisiae cln2 rad14 strain, active compounds read high
Method in brief: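 Compounds are applied to the cln2 rad14 yeast strain, and growth is then compared with that of vehicle-treated cultures to give inhibition.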

[11] = NCI Yeast Anticancer Drug Screen. Data for the bub3 strain (AID 167); conditions: S. cerevisiae bub3 mutant strain, active compounds read high
Method in brief: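 Steps: expose the mutant yeast strain to compound; grow alongside vehicle-treated cultures; measure growth; express inhibition against the vehicle cultures.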

[12] = NCI Yeast Anticancer Drug Screen. Data for the wt2 strain (AID 169);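 also: 0% = growth of vehicle-treated yeast cultures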; conditions: S. cerevisiae wt2 strain growth inhibition, active compounds read high
Method in brief: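 This strain belongs to a panel of yeast strains with defined genetic alterations in DNA damage repair or cell cycle control. Compounds are applied, and growth inhibition is measured against vehicle-treated cultures.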

[13] = NCI Yeast Anticancer Drug Screen. Data for the sgs1 strain (AID 173);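 also: 0% = growth of vehicle-only control cultures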; conditions: S. cerevisiae sgs1 mutant, active compounds read high
Method in brief: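 Growth of a yeast strain bearing a defined genetic alteration is measured after compound treatment. Inhibition is expressed relative to vehicle-only controls.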

[14] = NCI Yeast Anticancer Drug Screen. Data for the mlh1 rad18 strain (AID 175); conditions: S. cerevisiae mlh1 rad18 strain growth inhibition, active compounds read high
Method in brief: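 Read-out is yeast growth inhibition, calculated against vehicle-only controls. The compound was applied to a strain engineered with DNA damage repair alterations.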

[15] = NCI Yeast Anticancer Drug Screen. Data for the rad18 strain (AID 177); conditions: S. cerevisiae rad18 mutant growth inhibition, active compounds read high
Method in brief: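 Growth of the mutant yeast strain after compound exposure, normalised to vehicle-only cultures.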

[16] = at 5.0 µM (retest, dose inferred, filed as 0.5)
[17] = at 50.0 µM (retest, dose inferred, filed as 5.0)

Measured: growth inhibition

O=C(NCCCCNCCCNC(=O)c1cc(-c2ccccc2)nc2ccccc12)c1cc(-c2ccccc2)nc2ccccc12
inactive: [1]; at 1.2 µM -1% | [1]; at 3.7 µM -1% | [1]; at 11.0 µM -3% | [1]; at 33.0 µM 40% | [2]; at 1.2 µM 6% | [2]; at 3.7 µM 2% | [2]; at 11.0 µM 2% | [2]; at 33.0 µM 5% | [3]; at 1.2 µM 1% | [3]; at 3.7 µM 4% | [3]; at 11.0 µM 12% | [3]; at 33.0 µM 32% | [4]; at 1.2 µM 2% | [4]; at 3.7 µM 2% | [4]; at 11.0 µM -1% | [4]; at 33.0 µM 59% | [5]; at 1.2 µM -5% | [5]; at 3.7 µM -5% | [5]; [16] -29% | [5]; at 11.0 µM -3% | [6]; at 1.2 µM -1% | [6]; at 3.7 µM -3% | [6]; [16] -15% | [6]; at 11.0 µM -4% | [6]; at 33.0 µM 56% | [6]; [17] 59% | [7]; at 1.2 µM 0% | [7]; at 3.7 µM -2% | [7]; at 11.0 µM 1% | [8]; [16] -16% | [8]; [17] 58% | [9]; at 1.2 µM 1% | [9]; at 3.7 µM -1% | [9]; at 11.0 µM -1% | [9]; at 33.0 µM 43% | [10]; [16] 40% | [10]; [17] 55% | [11]; at 1.2 µM -2% | [11]; at 3.7 µM -1% | [11]; [16] -8% | [11]; at 11.0 µM -2% | [11]; at 33.0 µM 50% | [11]; [17] 65% | [12]; at 1.2 µM 2% | [12]; at 3.7 µM -1% | [12]; at 11.0 µM -2% | [12]; at 33.0 µM 20% | [13]; at 1.2 µM 0% | [13]; at 3.7 µM 0% | [13]; at 11.0 µM 1% | [13]; at 33.0 µM 33% | [14]; [16] -13% | [14]; at 50.0 µM 39.5% | [15]; at 1.2 µM 0% | [15]; at 3.7 µM -1% | [15]; at 11.0 µM -1%
active: [1]; at 100.0 µM 92% | [2]; at 100.0 µM 91% | [3]; at 100.0 µM 91% | [4]; at 100.0 µM 94% | [5]; at 33.0 µM 81% | [5]; [17] 97% | [5]; at 50.0 µM 97% | [5]; at 100.0 µM 92% | [6]; at 50.0 µM 97.3% | [6]; at 100.0 µM 94% | [7]; at 33.0 µM 96% | [7]; at 100.0 µM 94% | [8]; at 50.0 µM 97.5% | [9]; at 100.0 µM 91% | [10]; at 50.0 µM 97.6% | [11]; at 50.0 µM 97.2% | [11]; at 100.0 µM 92% | [12]; at 100.0 µM 93% | [13]; at 100.0 µM 93% | [14]; [17] 92% | [15]; at 33.0 µM 89% | [15]; at 100.0 µM 91%

CCN(CC)CC[n+]1ccc2c(C)c3[nH]c4ccc(O)cc4c3c(C)c2c1
inactive: [1]; at 1.2 µM 13% | [1]; at 3.7 µM 41% | [1]; at 11.0 µM 67% | [2]; at 1.2 µM 0% | [2]; at 3.7 µM -1% | [2]; at 11.0 µM 3% | [2]; at 33.0 µM 4% | [2]; at 100.0 µM 8% | [3]; at 1.2 µM 4% | [3]; at 3.7 µM 16% | [3]; at 11.0 µM 46% | [4]; at 1.2 µM 0% | [4]; at 3.7 µM -1% | [4]; at 11.0 µM 0% | [4]; at 33.0 µM 3% | [4]; at 100.0 µM 8% | [5]; at 1.2 µM 13% | [5]; at 3.7 µM 42% | [5]; [16] 36% | [6]; at 1.2 µM -2% | [6]; at 3.7 µM -13% | [6]; [16] 9% | [6]; at 11.0 µM 9% | [6]; at 33.0 µM 8% | [6]; [17] 4% | [6]; at 50.0 µM -11.9% | [6]; at 100.0 µM 43% | [7]; at 1.2 µM -3% | [7]; at 3.7 µM -5% | [7]; at 11.0 µM 3% | [7]; at 33.0 µM 3% | [7]; at 100.0 µM 60% | [8]; [16] 4% | [8]; [17] 13% | [8]; at 50.0 µM 1.5% | [9]; at 1.2 µM -8% | [9]; at 3.7 µM -4% | [9]; at 11.0 µM -8% | [9]; at 33.0 µM -8% | [9]; at 100.0 µM 16% | [10]; [16] -2% | [10]; [17] 18% | [10]; at 50.0 µM -21.6% | [11]; at 1.2 µM -10% | [11]; at 3.7 µM 3% | [11]; [16] 8% | [11]; at 11.0 µM -5% | [11]; at 33.0 µM -7% | [11]; [17] 6% | [11]; at 50.0 µM -14.8% | [11]; at 100.0 µM 2% | [12]; at 1.2 µM 0% | [12]; at 3.7 µM 0% | [12]; at 11.0 µM -1% | [12]; at 33.0 µM 2% | [12]; at 100.0 µM 26% | [13]; at 1.2 µM -2% | [13]; at 3.7 µM -1% | [13]; at 11.0 µM 6% | [13]; at 33.0 µM 9% | [13]; at 100.0 µM 31% | [14]; [16] 7% | [14]; [17] 19% | [14]; at 50.0 µM 27.8% | [15]; at 1.2 µM -2% | [15]; at 3.7 µM -2% | [15]; at 11.0 µM 3% | [15]; at 33.0 µM 12% | [15]; at 100.0 µM 58%
active: [1]; at 33.0 µM 87% | [1]; at 100.0 µM 95% | [3]; at 33.0 µM 88% | [3]; at 100.0 µM 91% | [5]; at 11.0 µM 72% | [5]; at 33.0 µM 89% | [5]; [17] 87% | [5]; at 50.0 µM 95% | [5]; at 100.0 µM 93%
